# In paper PMC7819943, “Rice protein-binding microarrays: a tool to detect cis-acting elements near promoter regions in rice”:
# In all, about 35,000 sequences were measured (“fluorescence intensity (a.u.)”: median about 10,000, highest 2% from about 52,000 on). The sample as a whole holds a higher share of the highest values than the screen did.
# Target: T1, OsWOX13 (Oryza sativa, UniProt Q5QMM3 1-267)
# T1 sequence: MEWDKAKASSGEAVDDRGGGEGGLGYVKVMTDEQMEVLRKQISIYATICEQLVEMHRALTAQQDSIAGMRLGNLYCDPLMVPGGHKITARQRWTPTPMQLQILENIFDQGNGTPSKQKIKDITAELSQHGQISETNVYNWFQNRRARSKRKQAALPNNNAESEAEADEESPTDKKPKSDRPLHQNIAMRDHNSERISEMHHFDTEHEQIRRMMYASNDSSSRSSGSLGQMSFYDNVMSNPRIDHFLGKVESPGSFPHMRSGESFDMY
# Test: protein-binding microarray (RPBM); PBS, 2% BSA, 51.3 ng/ul salmon testes DNA, 50 uM zinc acetate, 200 nM TF, 25 C, 1 h; high values mean tight binding
# Conditions: protein: recombinant; tags: N-terminal polyhistidine and DsRed monomer fusion (pET32a); label: CyDye5-dUTP incorporated in the synthesized complementary strand; 3' TTTTT single-stranded linker to array surface; dsDNA, one strand shown
# Summary of the method: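 Transcription factors, each fused N-terminally to a polyhistidine tag and DsRed, were expressed in E. coli BL21-CodonPlus and purified on Ni–NTA. A custom Agilent array was made double-stranded by primer extension with Cy5-dUTP and blocked with 2% BSA. It was incubated with 200 nM protein in PBS, 2% BSA, salmon testes DNA and 50 µM zinc acetate at 25 °C for 1 h, then washed. The binding signal is per-feature fluorescence intensity (arbitrary units) read on an Axon 4000B scanner.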
row,Sequence,binding signal
1,TATTAAACGAATTATCACAAAATTATAGATTTATCATGTTCGGAGTCACCTAGTGCAG,3760 fluorescence intensity (a.u.)
2,ACTGCTAATTAACCCTCTATAAATGCATGCCTCTCACCACCGGAGTCACCTAGTGCAG,30400 fluorescence intensity (a.u.)
3,CTCCCGTGCAGTTGCCAGTTGATTGGTTCAGCGTGGCTGCCGGAGTCACCTAGTGCAG,9720 fluorescence intensity (a.u.)
4,GGCTTCCTTAATTGTACATGTCTCTCTTCATTCTGCTGCACGGAGTCACCTAGTGCAG,5930 fluorescence intensity (a.u.)
5,TGGGGTATCTAGTCAATCATACAATATTTTGTTTTGCTAACGGAGTCACCTAGTGCAG,7400 fluorescence intensity (a.u.)
6,CTAATAACAAAACAAATTACAGATTTCGCCTGTAATATGCCGGAGTCACCTAGTGCAG,9460 fluorescence intensity (a.u.)
7,CTAATGACGAATTAATTAGAATTAATAGATTTATCTTGCACGGAGTCACCTAGTGCAG,53300 fluorescence intensity (a.u.)
8,AGCAAATTTAAATTTGATAGTATAGAATTGGTTCTGAGGTCGGAGTCACCTAGTGCAG,52400 fluorescence intensity (a.u.)
9,TTTGGATTGGGTTTGGTGGTTGGGTGGGAGGGAGGGAGCTCGGAGTCACCTAGTGCAG,18700 fluorescence intensity (a.u.)
10,TGCTAATGGACTTATTACTTTTGCTTGCTTTAATTTTGCCCGGAGTCACCTAGTGCAG,14600 fluorescence intensity (a.u.)
11,GCCTAATTACGCCATGATTTGATAATGTGGTGCTACAGTACGGAGTCACCTAGTGCAG,41800 fluorescence intensity (a.u.)
12,GCAATCTTTCATTATCATAATTGGTCGTAGCTTTAATTACCGGAGTCACCTAGTGCAG,8430 fluorescence intensity (a.u.)
13,GTGTAATTACACTACGATTGTACTGTAATTACATCTGTCACGGAGTCACCTAGTGCAG,29900 fluorescence intensity (a.u.)
14,TTCAAATTAAGCTGCTTTAGATTATAATCTGAAGCTGGGCCGGAGTCACCTAGTGCAG,17800 fluorescence intensity (a.u.)
15,GTTCATGCAATAACGTTAATTTGGGACTAGATTAGTATCCCGGAGTCACCTAGTGCAG,7620 fluorescence intensity (a.u.)
16,TGAAATGGTTAAATGATTTGGGTTGAAATATTATGAAAATCGGAGTCACCTAGTGCAG,3220 fluorescence intensity (a.u.)
17,ATGTATATTAATTACTAGCCAAATGGTTAGCATGATTACTCGGAGTCACCTAGTGCAG,10900 fluorescence intensity (a.u.)
18,ATTATACTATGATTGTACTGTAATTACATCTGTCAAATTTCGGAGTCACCTAGTGCAG,24500 fluorescence intensity (a.u.)
19,CAAAGATTTCACTGTTTAATCTAATCTTGTGGATTTTATGCGGAGTCACCTAGTGCAG,3590 fluorescence intensity (a.u.)
20,AATGATCTGATGGATGTTCTCTCACGTTCAAATCAGAGGCCGGAGTCACCTAGTGCAG,8430 fluorescence intensity (a.u.)
21,AGAAATTGTGTGATTTATTGTAGTGTGTAGAAATTTATAGCGGAGTCACCTAGTGCAG,11700 fluorescence intensity (a.u.)

row,Sequence,binding signal
1,GTGTAATTACACTATAATTGCACTATAATTATATCTGTCACGGAGTCACCTAGTGCAG,61500 fluorescence intensity (a.u.)
2,GGAGAGCAATCAAGCGAAATTGACACGTGTCACGGCAGTGCGGAGTCACCTAGTGCAG,30300 fluorescence intensity (a.u.)
3,CCAAGCAAATAATCCGATAGATTGAATCGGTGAGTTACCACGGAGTCACCTAGTGCAG,9630 fluorescence intensity (a.u.)
4,TTTAATTAATTGTAGGACAAGATAGCAAACGTGTGGCTACCGGAGTCACCTAGTGCAG,59900 fluorescence intensity (a.u.)
5,GAGTAATTACTAATTAGCTGGTACACTCAATCCAGTACGGCGGAGTCACCTAGTGCAG,59000 fluorescence intensity (a.u.)
6,TTTCTGATTTACGTGGCTTGTGAGTAGGGCGCCTCCTCATCGGAGTCACCTAGTGCAG,8000 fluorescence intensity (a.u.)
7,AAATTCCGAATTTGATTCTTAATTAAGGCGAGCTATTCACCGGAGTCACCTAGTGCAG,3490 fluorescence intensity (a.u.)
8,TACGCTATACGCAGTAATTGATATATATAATCTTCATGGTCGGAGTCACCTAGTGCAG,8920 fluorescence intensity (a.u.)
9,CCATGATTTGACAATGTGATGCTACAGTAAACATTTGCTACGGAGTCACCTAGTGCAG,42800 fluorescence intensity (a.u.)
10,CGTCTGGGGTTTGATTGGGATTGAGGCGAATTCGGGCGGTCGGAGTCACCTAGTGCAG,34000 fluorescence intensity (a.u.)
11,GTTTGATTGCTTAATTAATTTCCAAATGCGCAATCATGCACGGAGTCACCTAGTGCAG,64800 fluorescence intensity (a.u.)
12,GAGCCTAATTAATTCGTGATTAGCCTAATGACGGATTAATCGGAGTCACCTAGTGCAG,57400 fluorescence intensity (a.u.)
13,TTGCTAATGACGGATTAATTATGCTTAATAAATTCATCTCCGGAGTCACCTAGTGCAG,20600 fluorescence intensity (a.u.)
14,AATTAATTTGTCATTAGTAAATGTTTACTGTAGCACCACACGGAGTCACCTAGTGCAG,42000 fluorescence intensity (a.u.)
15,GTGCTTTAATCAGTAATTTTGCAATTGCTTTTGAATTTCACGGAGTCACCTAGTGCAG,5640 fluorescence intensity (a.u.)
16,ATATCAATTAATGCTTCAAGATTAGCACCCATATTATATGCGGAGTCACCTAGTGCAG,35100 fluorescence intensity (a.u.)
17,TGGTGATAATGTCATTCTGTTATTACAGAGGTCAACGTGTCGGAGTCACCTAGTGCAG,3410 fluorescence intensity (a.u.)
18,TGTTGGTGCTGTGATTAATTGGTAATCTGCTTTTACAAGCCGGAGTCACCTAGTGCAG,19800 fluorescence intensity (a.u.)
19,GTTTGTTAATTATTCACTAATCTCTAGTACTATAGTTGTACGGAGTCACCTAGTGCAG,17100 fluorescence intensity (a.u.)
20,TGATTTAATTAATTAATTAATGGCCTTGTTATTGGATGCTCGGAGTCACCTAGTGCAG,47100 fluorescence intensity (a.u.)
21,GATGTGATTGAAAGTTTGTGTGTGTATGACAGTTTGATGTCGGAGTCACCTAGTGCAG,61700 fluorescence intensity (a.u.)
